Experimental data taken from PubChem BioAssay AID1845225 (National Center for Advancing Translational Sciences (NCATS), 2023).
Results filed as inconclusive are left out. Active and inactive are the calls of the source. Calls come from the whole dose curve; as a rule, active = well fitted curve in the direction sought with a large enough effect; inconclusive = small, poorly fitted or top-dose-only effect, or effect the other way, or another doubt; inactive = no such curve, though single readings can be large or run the other way.

assay: Confirmatory redox qHTS assay for identification of artifact compounds.;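 note: 0% = DMSO and 100% = DA3003 at 10 µM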; conditions: Amplex Red/HRP redox cycling with DTT, fluorescence; series mostly up to 39 µM
In short: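 Amplex Red (25 uM final) and HRP (250 mU/mL final) in HBSS, compound 15 min, then 250 uM DTT final 30 min, room temperature, dark; fluorescence 525/598 nm, normalized to DMSO and 10 uM DA3003, Hill fitted.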

outcome, inactive:
COc1ccc(Cn2c(SCc3ccc(C(=O)NC4CCCCC4)cc3)nc3ccncc32)cc1
O=C(Nc1cccc(Br)c1)N1CCC(CN2CCCCC2)CC1
Cc1cc(C)c(S(=O)(=O)NCC(c2ccco2)S(=O)(=O)c2cccs2)c(C)c1 (stereo not given)
CC(O)COCC1OC2OC3C(COCC(C)O)OC(OC4C(COCC(C)O)OC(OC5C(COCC(C)O)OC(OC6C(COCC(C)O)OC(OC7C(COCC(C)O)OC(OC8C(COCC(C)O)OC(OC1C(OCC(C)O)C2OCC(C)O)C(OCC(C)O)C8OCC(C)O)C(OCC(C)O)C7OCC(C)O)C(OCC(C)O)C6OCC(C)O)C(OCC(C)O)C5OCC(C)O)C(OCC(C)O)C4OCC(C)O)C(OCC(C)O)C3OCC(C)O (stereo not given)
C[C@@H]1CC2C3CCC4=CC(=O)C=C[C@]4(C)[C@@]3(F)C(O)C[C@]2(C)[C@@]1(O)C(=O)COC(=O)c1cccc(S(=O)(=O)O)c1 (stereo not given in full)
Cc1ccc(C)c(C(=O)N2CCC(c3nc4c(nnn4Cc4ccccc4)c(=O)[nH]3)CC2)c1
COc1cc(OC)c(NC(=O)C(c2ccccc2)N2Cc3ccccc3C2=O)cc1Cl (stereo not given)
O=C(CCn1c(=O)c2cccn2c2cccnc21)N1CCN(c2ccccc2F)CC1
O=C(NNCNNC(=O)c1ccncc1)c1ccncc1
Cc1ccc(CNC(=O)c2c(-c3ccccc3Cl)noc2C)o1
CC(N)(C(=O)O)c1ccc(S(=O)(=O)O)cc1 (stereo not given)
COc1cc2c(NC3CCN(C(C)C)CC3)nc(N3CCCN(C)CC3)nc2cc1OCCOCCN(C)C
Cc1cc2c(s1)c1cnn(Cc3cc(F)c(Cl)cc3Cl)c(=O)c1n2C
COc1cc2c(NC3CCN(C)CC3)nc(N3CCCN(C)CC3)nc2cc1OCC1CCCNC1 (stereo not given)
O=C(NCCc1csc(-c2cccc(F)c2)n1)C(=O)Nc1cc(F)ccc1F
COc1ccc(CCNC(=O)Cn2ncc3c(C)n(Cc4ccccc4F)c(C)c3c2=O)cc1OC
O=C(COc1ccc(Cl)cc1)Nc1ccc2nc(SCC(=O)N3CCCC3)sc2c1
CCOC(=O)C1CCN(C(c2ccc(OCC)cc2)c2c(O)cc(C)n(CCOC)c2=O)CC1 (stereo not given)
COc1ccc(C(CNC(=O)c2oc3cc(C)c(C)cc3c2C)N2CCCCC2)cc1 (stereo not given)
COc1cccc(-c2nc(SCC(=O)Nc3ccc4c(c3)OCO4)c(-c3ccccc3)[nH]2)c1
Cc1ccc2c(c1)cc(C(=O)NCc1ccc(F)cc1)n2C
Cc1cccc(N2CCN(CCCNC(=O)c3nnc(Cc4c(F)cccc4Cl)o3)CC2C)c1 (stereo not given)
Clc1ccccc1CNc1ncnc2nc[nH]c12
CCCCCCCCOc1ccc(C(=O)O)cc1
O=C(Nc1ccc(Cl)cc1)N1CCC(c2ccccc2)C1 (stereo not given)
Cc1cccc(C(=O)NCCc2nc3ccccc3n2CCC(C)C)c1
CCOc1ccc(C[C@H]2NC(=O)CCSSC[C@@H](C(=O)N3CCC[C@H]3C(=O)N[C@@H](CCCN)C(=O)NCC(N)=O)NC(=O)[C@H](CC(N)=O)NC(=O)[C@H]([C@@H](C)O)NC(=O)[C@H]([C@@H](C)CC)NC2=O)cc1
COc1cc2nc(N3CCCCC3)nc(NC(C)C)c2cc1OC
CC1(C)CC(=O)c2cc(C(=O)NCCc3ccccc3)c(=O)[nH]c2C1
CCOc1ccc(Cn2c(=O)sc3ccccc32)cc1
COc1ccccc1CNC(=O)CCCn1c(=O)c2ccccc2n(CC(=O)Nc2ccc(C)cc2Cl)c1=O
O=C1c2ccccc2C(=O)N1c1cnc2ccccc2c1
COc1cc2c(NC3CCN(C(C)C)CC3)nc(N3CCCN(c4ccccc4)CC3)nc2cc1OCCCN1CCCCC1
CCOc1ccc2nc(N3CCC(C(=O)Nc4ccc(Br)cc4F)CC3)sc2c1
Cc1ccc(C)c(NC(=O)CN2CCCN(Cc3cccc(Cl)c3)S2(=O)=O)c1
COc1ccccc1Cn1c(CNS(=O)(=O)c2ccc3c(c2)CCCC3)nc2cccnc21
FC(F)(F)c1ccccc1-c1nc(NCC23CC4CC(CC(C4)C2)C3)c2ccccc2n1
Cc1cc(C)cc(NC(=O)CSc2cc(C)[nH]c(=O)n2)c1
Cc1cc(C)nc(NC(=S)N2CCN(c3ccc(F)c(F)c3F)CC2)c1

Redox activity vs DA3003, inactive:
CC(C)C[C@H](N)C(=O)N[C@H](C(=O)N[C@H](C(=O)N[C@@H](Cc1ccc(O)cc1)C(=O)N1CCC[C@H]1C(=O)N[C@@H](Cc1c[nH]c2ccccc12)C(=O)N[C@H](C(=O)N[C@@H](CCC(N)=O)C(=O)N[C@@H](CCCN=C(N)N)C(=O)O)[C@@H](C)O)C(C)C)C(C)C -0.687% [at 4.35 µM]
